Measured values from article PMC5540273 (PLoS ONE, 2017).

Key:
Settings in all cases: concentration: 1 μM, replicates: in singlicate; n = 1
ADCK4 = tested on: ADCK4
AKT1 = tested on: AKT1
AKT2 = tested on: AKT2
AKT3 = tested on: AKT3
ALK = tested on: ALK
AMPK-alpha1 = tested on: T1, AMPK-alpha1
T1 construct: gene PRKAA1

AMPK-alpha2 = tested on: T2, AMPK-alpha2
T2 construct: gene PRKAA2

ANKK1 = tested on: ANKK1
ARK5 = tested on: T3, ARK5
T3 construct: gene NUAK1

ASK1 = tested on: T4, ASK1
T4 construct: gene MAP3K5

ASK2 = tested on: T5, ASK2
T5 construct: gene MAP3K6

AURKA = tested on: AURKA
AURKB = tested on: AURKB
AURKC = tested on: AURKC
AXL = tested on: AXL
BIKE = tested on: T6, BIKE
T6 construct: gene BMP2K

BLK = tested on: BLK
BMPR1A = tested on: BMPR1A
BMPR1B = tested on: BMPR1B
BMPR2 = tested on: BMPR2
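Further: KINOMEscan kinase panel screen.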

Structure (SMILES)	%Inh (ADCK4) [%]	%Inh (AKT1) [%]	%Inh (AKT2) [%]	%Inh (AKT3) [%]	%Inh (ALK) [%]	%Inh (AMPK-alpha1) [%]	%Inh (AMPK-alpha2) [%]	%Inh (ANKK1) [%]	%Inh (ARK5) [%]	%Inh (ASK1) [%]	%Inh (ASK2) [%]	%Inh (AURKA) [%]	%Inh (AURKB) [%]	%Inh (AURKC) [%]	%Inh (AXL) [%]	%Inh (BIKE) [%]	%Inh (BLK) [%]	%Inh (BMPR1A) [%]	%Inh (BMPR1B) [%]	%Inh (BMPR2) [%]
N#CC1(c2cccc(C(=O)Nc3cccc(Oc4ccc5nc(NC(=O)C6CC6)sc5n4)c3)c2)CC1	2	27	6	0	15	17	27	0	0	0	3	0	57	48	62	1	95.2	0	0	0
CC(=O)Nc1cn2nc(Oc3cccc(NC(=O)c4cccc(C(F)(F)F)c4)c3)ccc2n1	9	20	0	16	9	0	8	0	12	0	0	0	60	74	51	18	98.2	10	0	0
CN1CCN(Cc2ccc(NC(=O)Nc3ccc(N(C)c4ccnc(Nc5ccc(CS(C)(=O)=O)cc5)n4)cc3)cc2)CC1.Cl [GW827654]	34	0	0	0	47	34	34	80	8	0	4	99.9	99.7	98.5	99.3	93.2	94.1	44	96.2	87
O=C(Nc1n[nH]c2nc(-c3ccccc3)ccc12)C1CC1 [SB-708999]	12	14	9	0	3	17	12	63	8	18	32	22	15	8	0	40	0	0	6	10
Cc1cccc(Nc2nc(N[C@H]3CCCC[C@H]3N)ncc2C(N)=O)c1.Cl [GSK986310]	29	0	28	0	61	39	29	95.7	40	0	6	0	24	62	59	50	67	12	0	28
CCNc1nccc(-c2c(-c3ccc(F)cc3)ncn2C2CCN(C)CC2)n1	8	4	0	0	0	0	0	0	0	15	0	0	0	8	0	13	3	0	0	0
CCn1cnc2c(NCc3ccccc3)ncnc21 [SKF-96418]	0	0	0	0	0	3	0	0	0	0	0	0	41	0	0	0	16	0	0	48
CC(C)(C)c1ccc(C(=O)Nc2cn3cc(-n4ccnc4)ccc3n2)cc1	19	6	0	0	0	14	0	82	2	80	6	0	24	0	0	0	0	3	0	8
Cc1ccc(NC(=O)c2ccnc(N3CCCCC3)c2)cc1-c1ccc(C(=O)NCC2CC2)cc1 [GW775610]	0	0	0	0	10	19	0	0	2	0	0	66	25	35	31	10	10	0	0	0
Cc1ccc(-c2ccc3occ(-c4ccc(S(C)=O)cc4)c3c2)nn1 (stereo not shown)	0	2	12	9	0	0	1	0	16	0	0	0	3	0	0	0	0	15	0	0
CN(C)CCNS(=O)(=O)c1ccc(-c2ccnc3[nH]ccc23)cc1 [GSK977620]	0	57	18	75	50	53	43	0	39	0	23	2	57	85	93.1	82	6	0	0	0
Fc1cc(Cl)ccc1Nc1ccnc2cc(-c3ccc(CN4CCSCC4)o3)ccc12 [GW560106]	31	0	2	0	28	3	18	14	13	0	0	100	0	18	33	4	97.7	14	45	5
CN(c1ccc(F)c(NC(=O)c2cccc(OC(C)(C)C#N)c2Cl)c1)c1ccc2nc(NC(=O)C3CC3)sc2n1	0	2	4	0	46	0	0	0	0	0	6	22	4	0	6	0	96.3	0	0	0
Cc1ccc(O)cc1Nc1ccnc2cc(-c3ccc(CN4CCCCC4)o3)ccc12 [GW557777]	88	0	3	0	0	0	0	0	0	37	0	0	0	15	0	4	99.7	61	99.9	0
Nc1cccc(-c2ccc3c(N)n[nH]c3c2)c1 [GSK2193613]	16	0	0	23	0	0	16	16	0	0	0	10	0	46	0	82	87	0	89	3
CCOc1nccc(-c2c(-c3ccc(F)cc3)ncn2C2CCNCC2)n1 [SB-249175]	8	0	0	16	52	1	5	0	7	0	0	52	59	15	54	0	0	100	20	26
COc1ccc(C2=C(Nc3cccc(O)c3)C(=O)NC2=O)cc1 [SB-390766]	9	0	12	0	73	100	10	32	0	35	7	13	33	0	35	0	0	0	0	24
CC(C)c1nc(-c2ccc(F)c(NS(=O)(=O)c3c(F)cccc3F)c2)c(-c2ccnc(Nc3ccc(N4CCOCC4)nc3)n2)s1 [GSK1804250]	88	0	13	2	26	59	69	23	21	0	25	11	29	88	82	44	99.5	40	99.7	1
N#Cc1cnc2cc(-c3cnc(CNCCN4CCOCC4)s3)ccc2c1Nc1ccc(Oc2ccccc2)cc1 [GW664114]	36	0	0	0	34	21	30	45	10	5	9	0	39	25	98	9	99	0	0	8
COc1cccc(C2=C(Nc3cccc(O)c3)C(=O)NC2=O)c1 [SB-390771]	32	0	7	0	4	16	3	0	12	7	0	16	24	0	1	0	0	0	0	36
